From PubChem BioAssay
Only some compounds are listed: those with a hit (about 3.3% of all), similar ones and a draw of the others.
NS1 inh = inhibitors of influenza NS1 protein function. Potency, µM (doses to about 46.1 µM), without a hit: top-dose activity, positive = more growth. 270,000 tested, 0.4% active. AID 2326; calls by dose curve; note: actives are rising curves; nearly all actives have a fitted effect of over 50% in size
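Growth recovery, yeast-based: influenza A NS1 expressed in S. cerevisiae causes slow growth, and suppressors are detected by OD600. The parent strain without NS1 is used as positive control.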
LmPK inhibitor = inhibitors of Leishmania mexicana pyruvate kinase; Q27686; purified LmPK, Kinase-Glo ATP luminescence, 1 h; Potency, µM (highest dose often 57.5 µM), for the others: at the highest dose activity change, negative = inhibition, usual class: inhibitors; 290,000 tested, 0.37% active; AID 1721; note: % is set by controls: 0 for no effect and ±100 for the full control effect
Target sequence (Q27686 whole entry, looked up): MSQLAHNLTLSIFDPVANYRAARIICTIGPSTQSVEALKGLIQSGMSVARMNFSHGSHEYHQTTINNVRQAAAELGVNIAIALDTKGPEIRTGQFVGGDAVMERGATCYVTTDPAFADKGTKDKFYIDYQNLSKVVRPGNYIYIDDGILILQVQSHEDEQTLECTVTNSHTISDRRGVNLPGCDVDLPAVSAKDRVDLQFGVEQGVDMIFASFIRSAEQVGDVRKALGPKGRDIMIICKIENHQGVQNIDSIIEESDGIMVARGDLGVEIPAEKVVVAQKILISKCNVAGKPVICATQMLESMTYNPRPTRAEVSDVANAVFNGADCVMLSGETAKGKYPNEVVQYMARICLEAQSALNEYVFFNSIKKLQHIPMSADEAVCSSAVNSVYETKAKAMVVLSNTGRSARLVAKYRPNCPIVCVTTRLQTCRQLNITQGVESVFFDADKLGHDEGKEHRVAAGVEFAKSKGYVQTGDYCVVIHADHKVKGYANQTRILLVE
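Kinase-Glo luminescence read after 1 h RT reaction of 0.1 nM LmPK with 0.5 mM PEP and 0.1 mM ADP. Activity scaled between uninhibited and enzyme-free controls.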
SARS PLP yeast = SARS-CoV PLP inhibition in yeast | S. cerevisiae expressing SARS-CoV PLpro, growth rescue | Potency, µM (series often up to 32.9 µM), for the others: at the top dose activity, positive = growth rescue, actives largely listed as activators | 330,000 tested, 0.19% active; calls by dose curve; note: 0% is about no effect; nearly all actives have a fitted effect of over 55% in size
RE007 growth inh = less growth of the S. pombe RE007 Vpr strain; S. pombe RE007 Vpr strain, BacTiter-Glo ATP luminescence, 24 h; Potency, µM (titrated, usually from 92.2 µM), without a hit: at the highest dose activity change, negative = less growth, usual class: inhibitors; 360,000 tested, 0.21% active; AID 651644; active = well fitted falling curve with a large enough effect; inconclusive = small, poorly fitted or top-dose-only effect; inactive = no such curve, though single readings can be large or run the other way; note: % is set by controls: 0 for no effect and ±100 for the full control effect; nearly all actives have a fitted effect of over 50% in size
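Fission yeast strain RE007, carrying one chromosomally integrated HIV-1 vpr copy, was seeded at OD 0.01 in PMG+AL medium with 23 nL pinned compound. After 24 h at 30 °C and 99% humidity, viability was read by BacTiter-Glo luminescence.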
Sm TGR inh = inhibitors of Schistosoma mansoni thioredoxin glutathione reductase. Q962Y6. purified TGR, DTNB reduction, TNB absorbance 405 nm. Potency, µM (titrated, usually from 114 µM), for the others: top-dose activity change, negative = inhibition, usual class: inhibitors. 360,000 tested, 3% active; note: % is set by controls: 0 for no effect and ±100 for the full control effect; nearly all actives have a fitted effect of over 60% in size
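First, TGR (20 nM dispensed) and NADPH were mixed with compound. Second, a 15 min room-temperature incubation followed. Third, further NADPH and then DTNB were added to start the reaction. Finally, TNB absorbance was monitored kinetically.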
Tb PYK inh = T. brucei pyruvate kinase inhibition; Q57TT1; TbPYK enzyme, Kinase-Glo Plus ATP luminescence, 45 min; Potency, µM (series often up to 76.8 µM), for the others: top-dose activity, negative = inhibition, actives largely listed as inhibitors; 410,000 tested, 0.12% active; AID 624173; note: % is set by controls: 0 for no effect and ±100 for the full control effect; nearly all actives have a fitted effect of over 50% in size
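Quantitative HTS: titrated library compounds versus trypanosomal pyruvate kinase in TEA buffer (pH 7.2) containing KCl, MgCl2, BSA and Tween-20. Reactions were initiated with ADP, 130 uM final. Kinase-Glo Plus luminescence was read after 45 min at RT.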
* marks the source's active call; other numbers are inactive results; ? = inconclusive; . = no result shown; [ ] = dose if it differs, or a comment. Unless noted, calls come from the whole dose curve; as a rule, active = well fitted curve in the direction sought with a large enough effect; inconclusive = small, poorly fitted or top-dose-only effect, or another doubt; inactive = no such curve, though single readings can be large; an effect the other way counts as inactive or inconclusive. Potency is the fitted concentration of half-maximal effect.

SMILES	NS1 inh	LmPK inhibitor	SARS PLP yeast	RE007 growth inh	Sm TGR inh	Tb PYK inh
COc1ccc(NC(=O)CSc2nc3ccccc3n2CC(=O)N(C)C2CCCCC2)cc1	.	.	.	.	3.5%	5.7%
O=C(/C=C/c1ccco1)Nc1ccc2c(c1)OCCO2	.	-0.4%	-2.0%	-14.3%	20µM*	-2.1%
COc1ccccc1N1CCN(C(=O)CSc2nc(-c3ccco3)cc(C(F)(F)F)n2)CC1	1.9%	3.5%	-0.1%	15.7%	35.5µM*	?
Cc1cc(C)c(NC(=O)CCn2c(=O)c3cccn3c3ccccc32)c(C)c1	.	.	.	.	-6.2%	1.1%
Cc1nn(Cc2ccc(Cl)cc2)c(C)c1NC(=O)c1cc(-c2ccco2)on1	0.6%	1.4%	4.9%	2.3%	?	-6.1%
COc1ccccc1NC(=O)/C=C\c1ccco1	-1.9%	-2.5%	-1.4%	-7.6%	2.51µM*	-20.4%
CCn1nnc(NC(=S)NC(=O)c2ccc(-c3cccc(Cl)c3)o2)n1	-40.0%	1.2%	-6.7%	-20.2%	12.6µM*	-11.2%
COc1cccc(-c2nc(CS(=O)(=O)CC(=O)NCCC(C)C)c(C)o2)c1	-11.8%	5.3%	20.9%	-8.2%	44.7µM*	2.1%
CCOC(=O)c1ccc(OCCN2C[C@H](O)[C@@H](O)[C@H](O)[C@H]2CO)cc1	.	.	.	.	.	3.9%
COC(=O)CCCC1=CC2=C(c3ccccc3)C(=O)C(C)(OC(=O)C3CCCC3)C(=O)C2=CN1C(CO)CO (stereo unspecified)	3.7%	-2.5%[11.5 µM]	-3.7%	10.1%	39.8µM*	2.2%
CCN1CCN(C(=O)c2c(C)nn(-c3ccc(F)cc3)c2-n2cccc2)CC1	.	.	.	.	-0.9%	1.4%
O=C(NC1CCCCC1)c1ccc(CS(=O)Cc2ccc(Cl)cc2)o1 (stereo unspecified)	-4.5%	6.8%	2.1%	28.7%	44.7µM*	5.4%
O=C(CN1CCN(S(=O)(=O)c2ccc(F)c(Cl)c2)CC1)N1CCc2ccccc2C1	.	.	.	24.2%	.	3.8%
COc1ccc(C(=O)Nc2nc3n(n2)C(c2ccccc2)C=C(c2ccccc2)N3)cc1 (stereo unspecified)	.	.	.	.	3.16µM*	-5.3%
CCOC(=O)CC1C(=O)NCCN1C(=O)c1cc2c(=O)n3cccc(C)c3nc2s1 (stereo unspecified)	-1.5%	-4.0%	-3.4%	-11.5%	35.5µM*	-9.2%
CCn1cc(C(=O)N(C)c2cc(C)ccc2C)c2cc(OC)c(OC)cc2c1=O	.	.	.	.	-3.5%	-6.4%
Nc1nccc(/C=C/c2c(Cl)cccc2Cl)n1	-3.7%	3.6%	0.1%	-2.0%	20.9%	-1.1%
O=C(Nc1cccc(F)c1)/C(=C/c1ccco1)NC(=O)c1ccco1	9.0%	-9.7%	-6.1%	7.5%	44.7µM*	-23.5%
CC(O)CN1CCN(CC(=O)[O-])CCN(CC(=O)[O-])CCN(CC(=O)[O-])CC1.[Gd+3] (stereo unspecified)	.	.	.	.	.	3.5%
Oc1ccc(Nc2ccc3ccccc3c2)cc1	.	.	.	?	.	-15.5%
CSc1nc(N(CCO)CCO)c2sc3nc(-c4ccco4)c4c(c3c2n1)CCC4	?	5.3%	1.9%	-4.3%	2.51µM*	-4.7%
c1ccc2c(c1)Cn1c-2nc2ccccc21	-103.0%	14.1µM*	-24.0%	?	-0.8%	?
CCOC(=O)C1=C(C)c2ccccc2OC1(C(=O)OCC)C(C)C (stereo unspecified)	.	.	-27.2%	10.5%	.	-5.8%
COc1cccc(/C=C/c2nc(C#N)c(N3CCN(C)CC3)o2)c1	.	.	.	.	32.5%	-2.6%
O=S(=O)(NCc1ccco1)c1ccc2c(c1)Cc1ccccc1-2	-4.6%	1.6%	-0.9%	1.4%	7.94µM*	-7.8%
SMILES	NS1 inh	LmPK inhibitor	SARS PLP yeast	RE007 growth inh	Sm TGR inh	Tb PYK inh
Cn1cccc1C(=O)C(=O)Nc1ccccc1	-9.7%	15.8µM*	-1.3%	?	7.5%	?
Cc1nn(C(C)(C)C)c(OC(=O)c2cccc(F)c2)c1Sc1ccccc1	.	.	.	.	2.4%	0.1%
CCOc1ccc(N2C(=O)CC(Sc3nc(CC(C)C)ccc3C#N)C2=O)cc1 (stereo unspecified)	5.1%	5.8%	-1.3%	0.3%	0.0%	2.3%
C[C@H]1c2cccc(O)c2C(O)=C2C(=O)[C@]3(O)C(O)=C(C(N)=O)C(=O)[C@@H](N(C)C)C3[C@@H](O)C21 (stereo partly specified)	.	.	.	7.3%[18.4 µM]	-14.9%	4.5%
CCOc1ccc(N2C(=O)/C(=C/c3ccc(C)o3)C(=O)NC2=S)cc1	12.9%	13.5%	0.9%	-6.4%	1.41µM*	?
Cc1ccc(NC(=O)C2=C(c3ccccc3)S(=O)(=O)CCS2(=O)=O)cc1	.	5.0%	5.6%	1.6%	0.316µM*	-12.0%
O=C(CCCCCCCC(=O)N1CCCC1)N1CCCC1	.	.	.	8.1%	.	-1.5%
COc1ccc2ccccc2c1CN1CCN(C(=O)c2ccccc2)CC1	-6.6%	5.6%	-2.2%	-9.8%	28.2µM*	-18.8%
Cc1ccc2[nH]c(=O)c(C(c3nnnn3Cc3ccccc3)N3CCc4ccccc43)cc2c1 (stereo unspecified)	9.5%	11.2%	6.0%	7.4%	20µM*	-23.5%
CC(NC(=O)Cn1ncc(Cl)c(Cl)c1=O)C12CC3CC(CC(C3)C1)C2 (stereo unspecified)	-15.5%	-2.2%	-53.1%	1.8%	39.8µM*	-2.7%
Cc1ccccc1S(=O)(=O)Cc1ccc(C(=O)NC(C)c2ccccc2)o1 (stereo unspecified)	-11.8%	-1.6%	1.5%	-6.3%	-14.9%	3.3%
COc1ccc(-n2c(Cn3nc(C(F)(F)F)cc3C)n[nH]c2=S)cc1	3.8%	-8.5%	0.8%	5.6%	-0.1%	3.16µM*
O=C(CC1C(=O)NCCN1Cc1ccc(F)c(F)c1)NCCn1cccn1 (stereo unspecified)	-0.2%	2.9%	0.3%	-9.4%	44.7µM*	-2.2%
O=C1COc2ccc(C(=O)COC(=O)c3cnc(Cl)c(Cl)c3)cc2N1	.	1.6%	-6.0%	8.7%	-6.6%	1.4%
Cc1ccc(NC(=O)C2CC(=O)Nc3ncnn32)c(C)c1 (stereo unspecified)	-13.5%	-0.6%	-3.2%	7.8%	56.2µM*	1.0%
Cc1c(/C(O)=C2\C(=O)C(=O)N(CCCN(C)C)C2c2ccccc2)cnn1-c1ccccc1 (stereo unspecified)	0.8%	0.7%	16.6%	12.6%	3.3%	1.2%
CC(C)N1CCc2c(sc(NC(=O)c3ccco3)c2C(N)=O)C1	26.4%	0.6%	3.4%	-9.4%	50.1µM*	-0.5%
CCOC(=O)NC1(NCC(C)C)Oc2ccccc2O1	0.0%	-2.4%	-6.4%	-1.4%	22.4µM*	-13.9%
